{"source": "PubChem BioAssay (NCI)", "note": "About 83,000 compounds went through this panel and 20% of them were active in at least one assay; those are over-represented in the sample as a whole.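 How to read the values: 0–100, growth inhibition (40 = 60% inhibited); 0, no net growth; -100 to 0, cell death (-40 = 40% of starting cells died; -100 = all dead).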 Values without a mark were called inactive. Active and inactive are the calls of the source.", "data": [{"tested_on": "CCRF-CEM leukemia", "experiment": "NCI-60 one-dose screen, 48 h (100 = growth as untreated, 0 = no growth, -100 = all killed)", "details": "10 µM", "procedure": "Growth inhibition of the CCRF-CEM human tumor cell line is measured as a screen for anti-cancer activity. Cells are grown in 96 well plates and exposed to the test compound for 48 hours. Compounds are tested at a single concentration, which is 10^-5 M for most compounds. The reported endpoint is percent growth (GI% or GIPRCNT), where numbers from 0 - 100% represent growth inhibition, and numbers from -100% - 0 represent cell death. For example, a value of 40 represents 60% growth inhibition. A value of 0 means no net growth occurred over the course of the experiment. A value of -40 indicates 40% of cells at the beginning of the experiment died by the end of the experiment. A value of -100 means all cells are dead at the end of the experiment.\nNCI-60 Human Tumor Cell Lines Screen was performed using the standard one-dose NCI protocol, which is described in more detail at https://dtp.cancer.gov/discovery_development/nci-60/default.htm.\nCompounds with GIPRCNT values below 10 were considered active. Activity score was based on GIPRCNT using the following formula: […]\nScore is 0 for GIPRCNT values of 100 or above, 50 for GIPRCNT values of 0, and 100 for GIPRCNT values of -100.", "values": [{"smiles": "O=C(NC([Se])=NC1CCCCC1)c1ccc2c(c1)OCO2", "growth": "35.3%"}, {"smiles": "CC12OOC(C)(OO1)C2CCC(=O)OCCNc1ccnc2cc(Cl)ccc12", "note": "(stereo not given)", "growth": "9.26% (active)"}, {"smiles": "COc1ccc2cc([C@H](C)C(=O)[Se]CCC#N)ccc2c1", "growth": "7.91% (active)"}, {"smiles": "CC[C@]12C=CCN3CC[C@@]4(c5ccc(OC)cc5N(C)[C@H]4[C@@](O)(C(=O)OC)[C@@H]1OC(=O)CCCC[P+](C1CCCCC1)(C1CCCCC1)C1CCCCC1)[C@@H]32", "growth": "-60.2% (active)"}, {"smiles": "CC12CCC3(CCC(=O)NCCCNc4ccnc5cc(Cl)ccc45)[C@@](C)(OO[C@]3(C)O1)O2", "growth": "3.78% (active)"}, {"smiles": "COc1ccc(/C=C/C(=O)c2nc3ccccc3n2Cc2ccc(Br)cc2)cc1", "growth": "18.7%"}, {"smiles": "O=C([Se]C1C=CCCC1)c1ccc(C(=O)[Se]C2C=CCCC2)s1", "note": "(stereo not given)", "growth": "-36.7% (active)"}, {"smiles": "Cc1c2oc3c(C)ccc(C(=O)N[C@@H]4C(=O)N[C@H](C(C)C)C(=O)N5CCC[C@H]5C(=O)N(C)CC(=O)N(C)[C@@H](C(C)C)C(=O)OC4C)c3nc-2c(C(=O)N[C@@H]2C(=O)N[C@H](C(C)C)C(=O)N3CC(=O)C[C@H]3C(=O)N(C)CC(=O)N(C)[C@@H](C(C)C)C(=O)OC2C)c(N)c1=O", "note": "(stereo not given in full)", "growth": "2.91% (active)"}, {"smiles": "N#C[Se]CC(=O)Nc1cccc(C(F)(F)F)c1", "growth": "22.5%"}, {"smiles": "CC[C@]12C=CCN3CC[C@@]4(c5ccc(OC)cc5N(C)[C@H]4[C@@](O)(C(=O)OC)[C@@H]1OC(=O)CCC[P+](C1CCCCC1)(C1CCCCC1)C1CCCCC1)[C@@H]32", "growth": "-40.9% (active)"}, {"smiles": "C=CCN=C([Se])NC(=O)c1ccc2c(c1)OCO2", "growth": "87.1%"}, {"smiles": "O=C(/C=C/c1ccccc1Cl)c1nc2ccccc2n1Cc1ccc(F)cc1", "growth": "-25.4% (active)"}, {"smiles": "O=C(/C=C/c1ccc(Cl)cc1)c1nc2ccccc2n1Cc1ccc(F)cc1", "growth": "-13.1% (active)"}, {"smiles": "C=CC[Se]C(=O)c1ccc(C(=O)[Se]CC=C)s1", "growth": "-12% (active)"}, {"smiles": "O=C(/C=C/c1ccc(Cl)cc1Cl)c1nc2ccccc2n1Cc1ccc(F)cc1", "growth": "-10.2% (active)"}, {"smiles": "COC(=O)C[C@](O)(CCCC(C)C)C(=O)O[C@H]1C(OC)=C[C@@]23CCCN2CCc2cc4c(cc2[C@@H]13)OCO4", "growth": "0.557% (active)"}, {"smiles": "CC(=O)Oc1ccccc1C(=O)NC([Se])=NC1CCCCC1", "growth": "28.5%"}, {"smiles": "CC1=C(CCC=NNC(N)=O)C2=C(C)C3(CC3)[C@@](C)(O)C(=O)C2=C1", "growth": "10.4%"}, {"smiles": "COc1cc(OC)c(/C=C/C(=O)c2nc3ccccc3n2Cc2ccc(F)cc2)c(OC)c1", "growth": "64.5%"}, {"smiles": "C[C@H]1[C@H](OC(=O)CCC(=O)N(CCCc2cn(-c3ccc(CN4CCOCC4)cc3)nn2)CCNc2ccnc3cc(Cl)ccc23)O[C@@H]2OC3(C)CC[C@H]4[C@H](C)CC[C@@H]1[C@@]24OO3", "growth": "8.19% (active)"}, {"smiles": "COc1cc(OC)c(S(=O)(=O)N(CCCl)CCCl)cc1C(=O)/C=C/c1cc(OC)c(OC)c(OC)c1", "growth": "1.08% (active)"}, {"smiles": "O=C(/C=C/c1ccc(Cl)cc1Cl)c1nc2ccccc2n1Cc1ccc(Br)cc1", "growth": "5.89% (active)"}, {"smiles": "COc1cc(OC)c(S(=O)(=O)N(CCCl)CCCl)cc1C(=O)/C=C/c1ccc(C)cc1", "growth": "70.7%"}, {"smiles": "C#CC[Se]C(=O)c1ccc(C(=O)[Se]CC#C)s1", "growth": "77.4%"}, {"smiles": "O=C(/C=C/c1ccccc1)c1nc2ccccc2n1Cc1ccc(Br)cc1", "growth": "-7.81% (active)"}, {"smiles": "CC(C)N=C([Se])NC(=O)c1cccs1", "growth": "29.7%"}, {"smiles": "CC(=O)Oc1ccccc1C(=O)[Se]C(=NC(C)C)NC(C)C", "growth": "-1.77% (active)"}, {"smiles": "CC[C@]12C=CCN3CC[C@@]4(c5ccc(OC)cc5N(C)[C@H]4[C@@](O)(C(=O)OC)[C@@H]1OC(=O)CCC[P+](c1ccc(F)cc1)(c1ccc(F)cc1)c1ccc(F)cc1)[C@@H]32", "growth": "20%"}, {"smiles": "COC(=O)c1ccc(-n2cc(CCCN(CCNc3ccnc4cc(Cl)ccc34)C(=O)CCC(=O)O[C@@H]3O[C@@H]4OC5(C)CC[C@H]6[C@H](C)CC[C@@H]([C@H]3C)[C@@]46OO5)nn2)cc1", "growth": "15.9%"}, {"smiles": "CC[C@@]12CC(C(=O)OC)=C3Nc4cc5c(cc4[C@@]34CCN(C[C@H]3O[C@H]31)[C@@H]24)[C@@H]1[C@H](O5)[C@@H](O)[C@@]2(CC)CC(C(=O)OC)=C3Nc4cc(OC)ccc4[C@@]34CCN1[C@@H]24", "growth": "15%"}, {"smiles": "CC12OOC(C)(OO1)C2CCC(=O)NCCCNc1ccnc2cc(Cl)ccc12", "note": "(stereo not given)", "growth": "3.13% (active)"}, {"smiles": "COc1cc2cc(C(=O)N3C[C@@H](CCl)c4c3cc(OC(=O)N3CCN(C)[C@@H]5CSSC[C@@H]53)c3ccccc43)[nH]c2c(OC)c1OC", "growth": "-25.1% (active)"}, {"smiles": "COc1ccc(OC)c(/C=C/C(=O)c2nc3ccccc3n2Cc2ccc(F)cc2)c1", "growth": "-18.5% (active)"}, {"smiles": "CN(C)CCc1cn(C2CCC2)c2cccc(O)c12", "growth": "56.6%"}, {"smiles": "CC(C)N=C([Se])NC(=O)c1ccccc1", "growth": "5.47% (active)"}, {"smiles": "C[C@H]1[C@H](OC(=O)CCC(=O)N(CCCc2cn(-c3ccc(C#N)cc3)nn2)CCNc2ccnc3cc(Cl)ccc23)O[C@@H]2OC3(C)CC[C@H]4[C@H](C)CC[C@@H]1[C@@]24OO3", "growth": "15%"}, {"smiles": "Cc1ccc2[nH]c(=S)n(-c3ccc(F)cc3)c(=O)c2c1", "growth": "86.3%"}, {"smiles": "CCOC(=O)C1=C(Nc2ccccc2)C(=O)OC12C(=O)Nc1ccccc12", "note": "(stereo not given)", "growth": "93.9%"}, {"smiles": "O=C(/C=C/c1ccc(F)cc1)c1nc2ccccc2n1Cc1ccc(F)cc1", "growth": "7.89% (active)"}, {"smiles": "C=CC[Se]C(=O)c1cncc(C(=O)[Se]CC=C)c1", "growth": "-39.9% (active)"}]}]}
